# Reference: PubChem BioAssay AID588 (National Center for Advancing Translational Sciences (NCATS), 2007)
# The whole screen tested about 59,000 compounds, of which about 25 (0.04%) were called active. No rule for the calls is given here. Shown is part of a subset that was picked to be rich in actives.
# Assay: qHTS Assay for Spectroscopic Profiling in Resorufin Spectral Region
# Details: Compound fluorescence, resorufin region 547/598 nm, buffer
# Text: NIH Molecular Libraries Screening Centers Network [MLSCN] NIH Chemical Genomics Center [NCGC] […] Occasionally, the artifactual effect may originate from the compound#s own spectral or other biophysical properties which generally tend to track its assay concentration. Pre-screening/profiling the library with respect to the compounds# spectral properties should help one exclude false positives early on. While the most informative fluorescent profiling data set is obtained by performing a full excitation and emission scan of each well by using a monochromator-based plate reader, such an approach is practical only on a very limited scale as scanning each well requires long time. An alternative approach, applied here, is to perform plate reader scans using selected excitation and emission wavelength pairs to generate a multidimensional relational database that correlates compound concentration and the respective relative fluorescence intensity at a given wavelength set. A standard curve of resorufin present on each plate as six-point concentration series, was used to compute a normalized fluorescence response, termed dye-equivalent concentration, for each compound at each concentration.
# NCGC Assay Protocol Summary: Buffer: 100 mM Tris buffer, pH 8.0 Dye standard plate: The wells in columns 1 through 4 of a Kalypsys polypropylene 1536-well compound plate were filled with standard solutions of fluorophore corresponding to the spectral region of interest. Solutions of resorufin were placed in the following wells: M1, N1: 3 mM, M2, N2: 300 uM, M3, N3: 30 uM, M4, N4: zero (DMSO), O1, P1: 3 uM, O2, P2: […], O3, P3: 300 nM, O4, P4: zero (DMSO). Assay Steps: Six uL of buffer were dispensed to 1536-well Greiner black plates. Compounds and dye standards (23 nL) were transferred via Kalypsys PinTool. The plates were incubated for 15 min at room temperature, and then read on ViewLux (Perkin-Elmer) High-throughput CCD imager using 547 nm and 598 nm excitation and emission filter set. Keywords: NIH Roadmap, MLSCN, MLI, MLSMR, qHTS, NCGC, Resorufin, Fluorescent Profiling.
row,Compound,max dye-equivalent concentration
1,CCN(CC)P(=O)(C(NC(=O)OC)C(F)(F)C(F)(F)C(F)(F)C(F)F)N(CC)CC (centres undefined),inactive
2,COc1ccccc1N1CCN(C(=O)c2c(-c3c(Cl)cccc3Cl)noc2C)CC1,inactive
3,O=C(O)C1OC(C(=O)O)C2C1C(F)(F)C2(F)F (centres undefined),inactive
4,O=c1cc(-c2ccccc2)nc(N2CCCCC2)[nH]1,inactive
5,Cn1cccc1C(=O)N1CCC[C@@]2(CCN(Cc3nccs3)C2)C1,inactive
6,O=C(CSc1nc2ccccc2[nH]1)c1cccs1,inactive
7,O=C(CCCn1c(=O)oc2ccccc21)Nc1cccnc1,inactive
8,C=CCC(NCCCO)c1cccc(OC)c1OC (centres undefined),inactive
9,CCS(=O)(=O)N1CCC(C(=O)N2CCN(c3ccccc3)CC2)CC1,inactive
10,Cc1ccnc(SCCn2c(Br)nc3c2c(=O)[nH]c(=O)n3C)n1,inactive
11,CCOCCc1c(O)nc(SCC(=O)NCc2ccco2)[nH]c1=O,inactive
12,Cc1ccc(CNC(=O)C2CC(=O)N(C3CCCCCCC3)C2)cc1 (centres undefined),inactive
13,CCOc1ccccc1/C=c1\sc2nc(-c3ccco3)nn2c1=O,inactive
14,CCOc1ccccc1-n1c(SCC(=O)NCc2ccco2)nnc1-c1ccncc1,inactive
15,COc1ccc2c(CC(=O)Nc3nnc(C4CC4)s3)coc2c1,inactive
16,CCOC(=O)N1CCC(Nc2c(NCCCN3CCN(c4ccc(OC)cc4)CC3)c(=O)c2=O)CC1,inactive
17,Cc1ccccc1N1CCN(S(=O)(=O)C[C@@]23CC[C@H](C[C@H]2NC(=O)[C@@H](N)CCS(C)(=O)=O)C3(C)C)CC1,inactive
18,COCCn1c(=O)c(-c2ccccc2)nc2cnc(N3CCOCC3)nc21,inactive
19,O=C(NC1CCCCC1)c1ccc2c(=O)n(CC3CCCO3)c(=O)[nH]c2c1 (centres undefined),inactive
20,Cc1cc(C)cc(OCc2nnc(SCC(=O)OC3CCCCC3)o2)c1,inactive
21,COc1ccc(-n2c(=O)c(-c3cn(C)c4ccccc34)nc3cnc(OC)nc32)cc1,inactive
22,O=C(NCCN=C1NS(=O)(=O)c2ccccc21)c1ccc(S(=O)(=O)N2CCOCC2)cc1,inactive
23,COCCn1c(=O)[nH]c2cc(C(=O)NCc3cccnc3)ccc2c1=O,inactive
24,COc1cccc2c(C)c(C(=O)O)[nH]c12,inactive

row,Compound,max dye-equivalent concentration
1,Cc1cc(N2C(=O)c3ccc(C(=O)NCc4ccccc4)cc3C2=O)no1,inactive
2,CN(C)c1ccc(-c2nc(NCCN3CCOCC3)c3ccccc3n2)cc1,inactive
3,O=C(CN1CCOCC1)Nc1ccc(NC(=O)CN2CCOCC2)c(Cl)c1,inactive
4,COc1ccccc1N1CC(O)=C(c2nc3ccccc3s2)C1=N,inactive
5,CC(CCO)Nc1nc2c([nH]1)c(=O)n(C)c(=O)n2C (centres undefined),inactive
6,Cc1ccccc1CSc1nnc(-c2cccnc2)n1N,inactive
7,COc1cc2[nH]c(=O)n(CCC(=O)NC3CCN(Cc4ccccc4)CC3)c(=O)c2cc1OC,inactive
8,COC(=O)c1ccc(Oc2nc(Nc3ccc(F)cc3)nc(N3CCCC3)n2)cc1,inactive
9,COc1cccc(C(=O)c2cc3ccc(O)cc3oc2=O)c1,inactive
10,Cc1ccc(F)cc1NC(=O)c1cccc(N(C)C)c1,inactive
11,Cc1nc2ccc(S(=O)(=O)NCC(=O)O)cc2s1,inactive
12,COCCNC(=O)C(c1ccc(C)o1)N(Cc1cccs1)C(=O)c1snc(C(N)=O)c1N (centres undefined),inactive
13,CCC(=O)N(Cc1cc2cc(OC)ccc2[nH]c1=O)c1ccccc1C,inactive
14,CCOCCCN1C(=O)CN(C2CCCCC2)C(=O)C1c1ccc(OCC)c(OC)c1 (centres undefined),inactive
15,COc1ccccc1N(C(=O)Cn1nnc2ccccc21)C(C(=O)NCc1ccco1)c1ccc(C)o1 (centres undefined),inactive
16,COc1ccc(-n2ncc3c(N4CCc5ccccc54)ncnc32)cc1,inactive
17,CCOC(=O)C1CCN(C(=O)CC2C(=O)N(Cc3ccccc3)C(C)c3nc4ccccc4n32)CC1 (centres undefined),inactive
18,CCOC(=O)c1c(C)[nH]c(C)c1C(=O)CSc1nc(N)cc(N)n1,inactive
19,CCOC(=O)Nc1ccc2c(c1)N(C(=O)CN1CCN3CCCC3C1)c1ccccc1CC2 (centres undefined),inactive
20,C[C@H]1O[C@@H](CC(=O)O)Cc2c1c(O)c1c(O)cc(-c3cc(=O)c4c(=O)c5c(c(=O)c=4c3=O)C[C@H](CC(=O)O)O[C@@H]5C)c(O)c1c2O,inactive
21,COc1cc(OC)cc(C(=O)NCCSCc2ccco2)c1,inactive
22,Cc1ccc(-n2c(Cc3cccs3)nnc2SCC(=O)OC(C)C)cc1,inactive
23,COC(=O)c1ccc(NC(=O)CSc2nnc(CNc3ccc(OC)cc3)n2C)cc1,inactive
24,CCOc1c(OC)cc(C2C(C#N)=C(N)Oc3n[nH]c(-c4ccncc4)c32)cc1OC (centres undefined),inactive

row,Compound,max dye-equivalent concentration
1,CCC(C)Sc1nc2c(c(=O)[nH]c(=O)n2C)n1CC(O)COc1cccc2ccccc12 (centres undefined),inactive
2,CC(=O)OC(C(=O)NCCc1ccccc1)c1cccnc1 (centres undefined),inactive
3,COc1ccc2[nH]c3ccc(OC)cc3c2c1,inactive
4,COCCn1c(=O)c(-c2cccs2)nc2cnc(N3CCN(C)CC3)nc21,inactive
5,Cc1ccc(N2CCN(c3ccc(C)cc3)C2c2ccccn2)cc1,inactive
6,Cc1cc(C(F)(F)F)c(C#N)c(SCC(=O)NC2CC2)n1,inactive
7,CCCCC[C@H](O)CCCC(=O)O,inactive
8,COCCNc1ccnc(-c2cccc(NS(C)(=O)=O)c2)n1,inactive
9,COc1ccc(-n2c(SCC(=O)NCc3cccs3)nnc2-c2ccoc2C)cc1,inactive
10,CC(C)C(NC(=O)c1cccc(S(=O)(=O)N2CCOCC2)c1)C(=O)NCCc1ccccn1 (centres undefined),inactive
11,Cc1ccc(C(C)C)c(OCc2nnc(SCC(=O)Nc3nccs3)n2C)c1,inactive
12,CCCCc1cc(=O)oc2cc(C)cc(OCc3nn[nH]n3)c12,inactive
13,Cn1c(-c2ccc(C(=O)c3ccccc3)s2)nc2ccccc21,inactive
14,Cc1cccc(-n2c(N)cc(=O)nc2SC(C)C(=O)NC2CCCCC2)c1 (centres undefined),inactive
15,CCN(CC)Cc1c(C(=O)OC)nnn1-c1nonc1N,inactive
16,Cc1ccc(C)n1C(Cc1ccccc1)C(=O)O (centres undefined),inactive
17,CCC(=O)N1CCc2cc(S(=O)(=O)NC(C(=O)N3CCc4ccccc4C3)C(C)C)ccc21 (centres undefined),inactive
18,Cc1cccc2nc(CNc3ccc(F)cc3)cn12,inactive
19,O=C(NCCCN1CCN(c2ccccc2F)CC1)C1CCC(=O)N1C1CCCCC1 (centres undefined),inactive
20,CN(C)CCNC(=O)C(C(=O)c1ccccc1)n1ccccc1=O (centres undefined),inactive
21,COCCN(C(=O)CCC(=O)Nc1ccccn1)C(C(=O)NCCC(C)C)c1ccc(OC)cc1 (centres undefined),inactive
22,CS(=O)(=O)Nc1cccc(-c2cncnc2Nc2ccccc2)c1,inactive
23,O=C(c1ccco1)N1CCC[C@@]2(CCN(Cc3nccs3)C2)C1,inactive
24,COc1cc(-c2noc(C3CCCN(S(=O)(=O)c4cccc(Cl)c4)C3)n2)cc(OC)c1OC (centres undefined),inactive

row,Compound,max dye-equivalent concentration
1,C=CCn1c(SCC(=O)NC23CC4CC(CC(C4)C2)C3)nc(O)cc1=O,inactive
2,CCN(Cc1ccncc1)C(=O)[C@@H](CO)c1ccccc1,inactive
3,COCCNc1ncnc2ccc(-c3ccccc3CN(C)C)cc12,inactive
4,O=C(c1ccc2c(c1)C(=O)N(c1ccc(Cl)cc1)C2=O)N1CCN(c2ccccn2)CC1,inactive
5,Cc1ccc(S(=O)(=O)N2CCC(C(=O)N[C@@H](C)C(=O)NCCc3ccccc3)CC2)cc1,inactive
6,Nc1ccc2[nH]cc(CCC(=O)O)c2c1,inactive
7,CCCCNC(=O)c1ccccc1NC(=O)c1ccccc1N(C)S(C)(=O)=O,inactive
8,CCCCn1c(SCc2ncc(-c3ccccc3)o2)nc2cc(S(N)(=O)=O)ccc21,inactive
9,c1ccc2c(Nc3ccncc3)nc(-c3ccc4c(c3)OCO4)nc2c1,inactive
10,COCCNC(=O)c1snc2ccc(Cl)cc12,inactive
11,NCCNCC1CCNCC1,inactive
12,CCOc1cc(C2C(C(=O)OC)=CN(C3CCCC3)C=C2C(=O)OC)cc(Br)c1O,inactive
13,CC(c1nnc(SCC(=O)Nc2sccc2C#N)n1-c1ccc(Cl)cc1)N(C)C (centres undefined),inactive
14,COc1cccc(Cn2c(=O)c(-c3cc(F)cc(F)c3)nc3cnc(OC)nc32)c1,inactive
15,CCOc1ccc(Cn2c(SCCCCC#N)nc3c2c(=O)n(C)c(=O)n3C)cc1OCC,inactive
16,Cn1c(SCc2c(F)cccc2Cl)nnc1-c1cnccn1,inactive
17,CN1CCN2c3ccccc3Cc3ccccc3[C@@H]2C1,inactive
18,CCOc1ccc(NC(=O)CCS(=O)(=O)c2cccc3nsnc23)cc1,inactive
19,COc1ccc(-c2c3c(=O)n(C)c(=O)n(C)c3cn2NC(C)=O)cc1,inactive
20,Cc1cc(=O)n2nc(N3CCCC(C(=O)NCCC4=CCCCC4)C3)sc2n1 (centres undefined),inactive
21,Cc1noc(NS(=O)(=O)c2ccc(N3CC(O)=C(c4ccccc4)C3=N)cc2)c1C,inactive
22,CCOCC(=O)Nc1cc(OC)c(Cl)cc1OC,inactive
